Among the test systems are DU-145 prostate; K-562 leukemia; MALME-3M melanoma; MDA-MB-231 breast; RXF 393 renal; SF-268 CNS; SF-295 CNS; SF-539 CNS; UACC-257 melanoma; M14 melanoma.
Experiment in all cases: NCI-60 one-dose screen, 48 h (100 = growth as untreated, 0 = no growth, -100 = all killed)
Conditions in all cases: 10 µM

About 83,000 compounds went through this panel and 20% of them were active in at least one assay; those are over-represented in the sample as a whole.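 Note: values are percent growth. 100 is the growth of untreated cells, values between 100 and 0 indicate rising inhibition; between -100 and 0 indicates cell death.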 Values without a mark were called inactive. Calls of active or inactive are those of the source. The calls were made as follows: active = growth percent below 10; inactive = the rest.

On to `CCCCN(CCCC)C(=O)[C@H](CC)[C@@H]1CC[C@@H](C)[C@@H]([C@H](C)[C@@H](O)[C@@H](C)C(=O)[C@H](CC)C2O[C@]3(C=CC(=O)[C@]4(CC[C@@](C)([C@H]5CC[C@](O)(CC)[C@H](C)O5)O4)O3)[C@H](C)C[C@@H]2C)O1` (stereo not given in full), for which the growth in the assay with DU-145 prostate was 84.9%; in the assay with K-562 leukemia it was 24.4%; in the assay on MALME-3M melanoma, -5.97% (active); in the assay on MDA-MB-231 breast it was 46.8%; in the assay on RXF 393 renal, 47%; with SF-268 CNS it was 68.6%. Besides, the growth in the assay with SF-295 CNS was 2.72% (active); with SF-539 CNS, 59.6%; with UACC-257 melanoma, 21.3%; with M14 melanoma, 30%.
For `Clc1ccc(/C=C2\CCCC3C2=Nc2ccccc2NC3c2ccc(Cl)cc2)cc1` (stereo not given), the growth in the assay with DU-145 prostate was 89.2%; in the assay on K-562 leukemia, 47.2%; in the assay on MALME-3M melanoma it was 89.7%; with MDA-MB-231 breast, 97.6%; in the assay on RXF 393 renal, 65.3%; in the assay on SF-268 CNS, 80%. Further, the growth in the assay with SF-295 CNS is 83.3%; in the assay with SF-539 CNS, 92.3%; with UACC-257 melanoma, 79.9%; in the assay with M14 melanoma, 29.1%.
For the molecule `Cc1ccc(NCCNCC(C)(C)O)c2c(=O)c3ccc(Cl)cc3sc12`, the growth in the assay with DU-145 prostate is 5.67% (active); in the assay on K-562 leukemia it was -63.1% (active); in the assay with MALME-3M melanoma, -71.8% (active); with MDA-MB-231 breast, -36.9% (active); in the assay on RXF 393 renal, 24.2%; in the assay with SF-268 CNS it was 39.4%. Further, the growth is 74.1% in the assay on SF-295 CNS, 69.8% in the assay with SF-539 CNS, 78.5% in the assay on UACC-257 melanoma and -78.7% (active) in the assay with M14 melanoma.
As for `C=CCn1c(SCC(=O)Nc2ccc(C(=O)/C=C/c3ccc(OC)cc3)cc2)nnc1-c1ccc(OC)c(OC)c1`, the growth was 97.7% in the assay on DU-145 prostate; 63.6% in the assay on K-562 leukemia; 110% in the assay with MALME-3M melanoma; 72.3% in the assay on MDA-MB-231 breast; 84.7% in the assay on RXF 393 renal; 84.1% in the assay on SF-268 CNS. Besides, the growth was 93.5% with SF-295 CNS, 102% in the assay on SF-539 CNS, 84.6% in the assay with UACC-257 melanoma and 89.6% with M14 melanoma.
`C/C(=C/CCC(C)[C@@H]1CC[C@]2(C)C3=C(CC[C@@]12C)[C@@]1(C)CCC(=O)C(C)(C)[C@@H]1CC3)C(=O)O` (stereo not given in full): the growth in the assay with DU-145 prostate was -92.3% (active); with K-562 leukemia, -16.1% (active); in the assay on MALME-3M melanoma, -88.9% (active); with MDA-MB-231 breast, -76.8% (active); in the assay on RXF 393 renal, -90.2% (active); in the assay on SF-268 CNS it was -92.2% (active). Further, the growth with SF-295 CNS is -90.5% (active); in the assay with SF-539 CNS it was -76% (active); with UACC-257 melanoma it was -57.5% (active); with M14 melanoma, -76.8% (active).
For `COc1ccc(-c2onc(N)c2-c2cc(OC)c3c(c2)OCO3)cc1`, the growth in the assay on DU-145 prostate is 29.3%; in the assay on K-562 leukemia, 13%; in the assay on MALME-3M melanoma, 29.5%; with MDA-MB-231 breast, 56.7%; in the assay on RXF 393 renal, 24.8%; in the assay with SF-268 CNS, 50.1%. In addition, the growth in the assay with SF-295 CNS was 14.3%; in the assay on SF-539 CNS, 20.1%; in the assay with UACC-257 melanoma, 47.5%; in the assay with M14 melanoma it was -0.971% (active).
In the case of `Cc1ccc2nc(Cl)c(-c3nc4ccccc4o3)cc2c1`, the growth with DU-145 prostate was 103%; in the assay with K-562 leukemia, 80.7%; in the assay on MALME-3M melanoma, 86.9%; in the assay on MDA-MB-231 breast, 91.4%; in the assay with RXF 393 renal it was 102%; in the assay with SF-268 CNS, 87.9%. Besides, the growth in the assay with SF-295 CNS is 105%; in the assay with SF-539 CNS, 99.2%; in the assay with UACC-257 melanoma it was 108%; in the assay with M14 melanoma it was 106%.
For `CC(C)CCN(CCC(C)C)CC(=O)Nc1ccc(S(=O)(=O)c2ccc(NC(=O)CN(CCC(C)C)CCC(C)C)cc2)cc1`, the growth with DU-145 prostate was 54%; in the assay with K-562 leukemia it was 3.86% (active); in the assay on MALME-3M melanoma, 19.4%; with MDA-MB-231 breast, 31%; with RXF 393 renal, 24.9%; in the assay with SF-268 CNS, 34.5%. Moreover, the growth was 90.1% with SF-295 CNS, 21.4% in the assay with SF-539 CNS, 56.2% with UACC-257 melanoma and 31.6% in the assay on M14 melanoma.
For `CC(=O)Nc1ccc(S(=O)(=O)c2ccnc3cc(Cl)ccc23)cc1`, the growth was 53.7% with DU-145 prostate; 78.9% with K-562 leukemia; 66.5% in the assay with MALME-3M melanoma; 88.3% with MDA-MB-231 breast; 66.7% in the assay on RXF 393 renal; 82.8% in the assay with SF-268 CNS. For the same molecule, the growth in the assay with SF-295 CNS was 97.2%; in the assay on SF-539 CNS, 99.5%; in the assay with UACC-257 melanoma it was 64.4%; in the assay on M14 melanoma it was 95.3%.
Consider `O=C(N/N=C/c1cc([N+](=O)[O-])ccc1O)c1cccc2ccccc12`, for which the growth with DU-145 prostate was 45.2%; in the assay with K-562 leukemia, 30.3%; with MALME-3M melanoma, 53.7%; with MDA-MB-231 breast, 40.9%; with RXF 393 renal, 46.5%; in the assay with SF-268 CNS, 39.8%. Besides, the growth in the assay on SF-295 CNS was 26.4%; in the assay with SF-539 CNS, 22.9%; in the assay on UACC-257 melanoma, 23.5%; with M14 melanoma, 34.5%.
Regarding `COc1cc2c(cc1NC(=O)C(F)(F)F)-c1ccc(NC(=O)C(F)(F)F)cc1C2`, the growth was 93.4% in the assay on DU-145 prostate; 100% in the assay on K-562 leukemia; 83.7% with MALME-3M melanoma; 91.1% in the assay with MDA-MB-231 breast; 35.7% in the assay on RXF 393 renal; 90.1% in the assay on SF-268 CNS. Moreover, the growth is 83.4% in the assay with SF-295 CNS, 80.6% in the assay with SF-539 CNS, 109% in the assay with UACC-257 melanoma and 113% in the assay on M14 melanoma.
Consider `COc1ccc(/C=C2/SC(=S)NC2=O)c(OC)c1OC`, for which the growth with DU-145 prostate was 97.9%; in the assay on K-562 leukemia, 84%; with MALME-3M melanoma, 65.7%; with MDA-MB-231 breast it was 62.7%; in the assay on RXF 393 renal, 81.5%; in the assay with SF-268 CNS it was 80.5%. Besides, the growth with SF-295 CNS was 76.5%; in the assay with SF-539 CNS, 83.2%; in the assay on UACC-257 melanoma it was 88.9%; in the assay with M14 melanoma it was 87.4%.
Turning to `CCOC(=O)c1cc(C(=O)c2ccc(OC)c(OC)c2)n2c1ccc1ccc3cccnc3c12`, the growth in the assay with DU-145 prostate is 21.7%; in the assay on K-562 leukemia, 14.7%; in the assay with MALME-3M melanoma, 40.1%; in the assay on MDA-MB-231 breast, 45.2%; in the assay with RXF 393 renal, 24.8%; in the assay on SF-268 CNS, 51.8%. The growth is 12% with SF-295 CNS, 9.16% (active) in the assay on SF-539 CNS, 51% in the assay with UACC-257 melanoma and 7.8% (active) in the assay on M14 melanoma.
Turning to `NC1=NC(c2ccc(Cl)cc2)C2=C(N1)/C(=C/c1ccc(Cl)cc1)CCC2` (stereo not given), the growth in the assay on DU-145 prostate is 97.2%; with K-562 leukemia, 43.5%; in the assay with MALME-3M melanoma, 97.7%; with MDA-MB-231 breast it was 102%; in the assay on RXF 393 renal, 34.5%; in the assay on SF-268 CNS, 83.2%. Further, the growth is 67.5% in the assay on SF-295 CNS, 121% in the assay on SF-539 CNS, 79.4% with UACC-257 melanoma and 11% with M14 melanoma.

The values above are taken from PubChem BioAssay (NCI).
